Legend:
Assay in all cases: PBM binding z-score (relative to random genomic background probes); higher = stronger binding; sequences stand for … in GC…GCGATTGACAGCGTAGAATGAAGG
[1] = tested on: PPARg:RXRa DBDmut IVT, anti-RXR (DBD mutation: RXRa K156A/R161A, NR concentration 270 nM, RXRa partner concentration 90 nM)
Summary of the method: (§1)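 Ligand-free nuclear receptor dimers were applied to custom Agilent 4×180K protein-binding microarrays whose double-stranded probes carried direct-repeat seeds, single-nucleotide variants, half-site ablations and random human genomic background sequences in 34-nt variable regions. Incubation lasted 1 h. Binding z-scores were computed against the random background probes from regression-normalized fluorescence.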

[2] = tested on: PPARg:RXRa IVT, anti-PPARg (NR concentration 270 nM, RXRa partner concentration 90 nM)
Summary of the method: as §1

[3] = tested on: PPARg DBDmut:RXRa IVT, anti-PPARg (DBD mutation: PPARg1 K132A/R137A, NR concentration 270 nM, RXRa partner concentration 90 nM)
Summary of the method: as §1

[4] = tested on: PPARg DBDmut IVT, anti-PPARg (DBD mutation: PPARg1 K132A/R137A, NR concentration 270 nM)
Summary of the method: as §1

[5] = tested on: PPARg homodimer (NR concentration 180 nM)
Summary of the method: as §1

[6] = tested on: PXR:RXRa (NR concentration 270 nM, RXRa partner concentration 90 nM)
Summary of the method: as §1

[7] = tested on: PXR homodimer (NR concentration 270 nM)
Summary of the method: as §1

[8] = tested on: RARa:RXR (NR concentration 270 nM, RXRa partner concentration 90 nM)
Summary of the method: as §1

[9] = tested on: RARa homodimer (NR concentration 270 nM)
Summary of the method: as §1

[10] = tested on: RARb:RXRa (NR concentration 270 nM, RXRa partner concentration 90 nM)
Summary of the method: as §1

[11] = tested on: RARb homodimer (NR concentration 270 nM)
Summary of the method: as §1

[12] = tested on: RARg:RXRa (NR concentration 270 nM, RXRa partner concentration 90 nM)
Summary of the method: as §1

[13] = tested on: RARg homodimer (NR concentration 270 nM)
Summary of the method: as §1

[14] = tested on: RXRa DBDmut IVT, anti-RXR (DBD mutation: RXRa K156A/R161A, NR concentration 90 nM)
Summary of the method: as §1

[15] = tested on: RXRa homodimer (NR concentration 180 nM)
Summary of the method: as §1

[16] = tested on: THRa:RXRa (NR concentration 90 nM, RXRa partner concentration 90 nM)
Summary of the method: as §1

[17] = tested on: THRa homodimer (NR concentration 90 nM)
Summary of the method: as §1

[18] = tested on: VDR homodimer (NR concentration 270 nM)
Summary of the method: as §1

Sequence	PBM binding z-score [1]	PBM binding z-score [2]	PBM binding z-score [3]	PBM binding z-score [4]	PBM binding z-score [5]	PBM binding z-score [6]	PBM binding z-score [7]	PBM binding z-score [8]	PBM binding z-score [9]	PBM binding z-score [10]	PBM binding z-score [11]	PBM binding z-score [12]	PBM binding z-score [13]	PBM binding z-score [14]	PBM binding z-score [15]	PBM binding z-score [16]	PBM binding z-score [17]	PBM binding z-score [18]
CGTCAAAGTGCAAGGTAACGTAACAGAAAGCAGC	0.0283	0.682	-0.0131	-0.0811	0.153	0.149	-0.225	0.344	-0.0833	2.05	0.846	0.771	1.24	1.21	0.508	1.08	0.0291	0.017
TCTCGGAGGACACGAAAGGTCAGAGCTCGACATC	1.62	1.53	0.174	-1.26	3.04	3.96	0.404	4.18	1.9	4.14	4.73	4.97	5.83	0.844	3.97	3.52	1.08	0.918
ACTATTAGTTGAGACGAGGGCAACCTATAGGTTG	-0.0527	0.486	1.43	1.25	0.36	1.39	0.585	1.09	0.942	0.936	1.39	0.509	0.764	0.356	0.544	2.63	0.429	0.902
AGAATGAGGTTACCAAAGCTCAGGGAAACGCTTG	3.42	3.11	0.652	0.289	0.125	0.966	-0.338	1.77	-0.239	2.15	0.544	1.91	1.54	1.04	2.62	2.83	0.864	-0.0119
CCTACGGGGCCAAAAAGGTCATTGATGCCGATAA	0.493	1.52	-1.13	-0.859	2.87	5.34	9.18	5.07	0.847	4.26	4.54	5.07	4.8	1.23	5.09	3.44	0.423	3.98
TCATATAGGTAAAAGGAGAAAGTCGGTGTGGTAA	4.08	2.11	0.507	0.375	0.959	0.415	0.686	0.571	1.29	0.195	-0.155	0.181	0.123	1.49	0.649	-0.0526	-0.722	0.471
GCTAGTTGGTCAGTTAAAGGTCACACACCGGTCG	1.33	2.95	0.429	0.266	5.59	4.98	1.44	6.18	2.99	4.13	5.09	5.56	4.82	0.773	5.12	3.53	2.36	2.33
CCGACTGGGGCAGAAAGCTTACCATACCATCCGG	1.49	0.739	-1.01	-2.56	-0.236	-0.856	-0.585	-1.22	-0.188	-0.092	-0.46	-0.395	-0.221	-0.744	-0.422	-0.808	-0.889	-0.719
CCTACTGGGCCAAAGTCATTGATCAGTCAAAGCA	4.29	3.6	-0.537	-0.517	-0.302	-0.584	-0.623	-0.335	-1.15	0.121	-0.0618	-0.124	-0.109	-0.332	-0.525	-0.226	-0.645	-0.635
CTTGAAAGGTCGTGCTCAGGTGAGTATACCAAAC	0.999	2.01	1.03	0.763	1.71	3.72	0.102	4.53	0.107	3.99	2.75	5.02	3.64	2.21	5.06	4.21	0.803	1.03
TCACCAAGGTGAAAGGTCGTTGATGCACGCCTTG	3.13	4.81	0.292	0.0423	0.508	3.77	-0.165	4.87	-0.322	3.17	2.63	4.15	2	1.09	5.41	3.33	0.739	0.922
CGAACTAGGTCATTGACGGGACAGTGAATAGTAA	8.12	8.13	2.44	0.8	1.5	1.15	0.012	1.98	0.192	3.63	2.6	4.41	4.35	2.41	2.61	2.63	0.664	0.927
ATCGAAAGGTCGACGAGCTGAGTATACACCGTTT	0.472	1.18	0.525	1.06	0.589	2.22	-0.245	2.78	0.204	3.72	2.38	3.86	3.6	1.09	4.01	1.58	-0.705	0.176
AATACAGGGTCACTAGGCCACAGTAGGTACGAAT	4.65	6.73	4.31	2.11	3.96	3.36	0.57	4.14	1.37	4.27	3.36	5.36	4.87	2.86	5.56	3.38	1.32	2.95
GCTTGTAGATCAAGGTTAAGATAGACTAAGCTAA	1.44	1.14	0.0148	-0.396	0.519	0.536	0.00293	0.825	-0.522	0.938	0.293	0.611	0.411	0.0981	1.04	1.21	-0.344	-0.108
ATTTCTAGGTAACAAGTTCAGTGAAAGAGAGGAC	5.53	4.99	3.1	2.25	1.94	1.79	2.69	1.45	2.03	2.12	2.14	1.75	1.66	1.44	1.12	1.83	1.35	3.04

Sequence	PBM binding z-score [1]	PBM binding z-score [2]	PBM binding z-score [3]	PBM binding z-score [4]	PBM binding z-score [5]	PBM binding z-score [6]	PBM binding z-score [7]	PBM binding z-score [8]	PBM binding z-score [9]	PBM binding z-score [10]	PBM binding z-score [11]	PBM binding z-score [12]	PBM binding z-score [13]	PBM binding z-score [14]	PBM binding z-score [15]	PBM binding z-score [16]	PBM binding z-score [17]	PBM binding z-score [18]
ATCTCTAGGTAAGACCCAGTTCAGTGAAGAACGC	2.24	1.79	0.676	0.699	0.695	0.9	1.45	0.59	0.821	0.371	0.62	0.282	0.0331	0.175	0.283	0.738	0.878	1.3
CCTTACGGGTCACTCCAGTTTATAGCATCGGAGT	2.98	3.39	0.913	0.686	2.32	6.04	1.06	3.6	0.603	3.74	2.7	4.06	4.22	1.78	3.83	4.11	0.161	2.06
TCTAGTAGTTGAAGGGCAACCGACGAGTCCGTTT	1.78	0.527	0.13	-0.187	0.499	0.507	0.346	-0.0241	0.58	1.4	1.29	0.178	0.164	1.02	0.622	0.117	-0.38	0.676
ATTCGGAGGACAAAGGTCAGAGCTACGCCAGTGA	0.417	3.74	0.302	-0.48	3.33	3.99	0.477	4.9	0.808	4.39	4.59	5.89	5.52	0.937	5.03	3.41	0.717	1.32
ATCCCAAGGTGATCGTGAGGTCGTTGATACTAAC	0.258	0.592	0.328	-0.0144	1.01	2.89	1.37	1.81	0.229	1.31	1.61	1.97	0.447	0.515	1.21	3.42	2.59	2.9
CAAACTAGGTCAATGTCAAAGTCGGTTTGTGCCA	8.51	8.59	5.32	4.74	2.82	1.39	-0.00687	2.11	0.756	3.86	3.06	3.43	4.16	1.94	2.36	2.56	0.861	1.28
TCATATAGGTAAATGATAGGTGAAAGTCCGATCT	3.92	2.51	1.28	1.62	1.19	0.828	0.487	1.49	1.16	0.612	0.731	0.906	0.775	1.92	1.15	0.682	0.132	0.346
TAGCCTAGGTAATGCGGGCCAGTATAGTGTCGGC	0.0726	0.795	-0.707	-0.721	-1.01	-0.858	-1.13	-0.925	-1.12	-0.447	-0.521	-0.6	-0.559	-1.3	-0.499	-0.418	-0.74	-0.784
ATGTCTAGGTAAGACTCAGTTCAGTGAAGAACGC	0.955	0.996	0.297	0.538	0.433	0.668	1.4	-0.0923	0.712	0.132	0.578	0.0385	0.257	0.0481	0.0164	0.567	0.326	1.07
CCACCAAGGTGAACAAGGTCGTTGATTACTATTC	2.14	2.55	0.528	0.567	1.61	3.17	2.75	2.58	0.52	2.37	2.39	2.05	1.62	1.32	2.07	3.42	2.4	3.07
TCTCGGAGGACACGAACGTCAGAGCTTTCCAGAG	0.985	-0.0503	-0.617	-1.23	-1.43	-0.256	-0.522	-0.0977	-1.21	1.35	0.309	0.302	0.872	0.441	0.094	1.25	0.208	-0.356
TAGCCTAGGTCATGGCCCAGTATACCACGCGAAC	1.98	4.42	0.172	-0.0252	3.1	1.91	-0.224	3.53	0.397	4.01	3.06	4.47	4.41	0.508	3.73	3.38	1.49	0.698
TCTTGTAGATCAAGCAGGTTAGGAAAGCCTGAGT	1.57	0.595	0.172	-0.0543	-0.235	-0.00169	0.0817	0.204	-0.0735	-0.0169	0.012	-0.289	-0.589	0.37	-0.0446	0.0299	-0.467	0.231
TCATATAGGTAAACAGTTGAAAGTCCGTAAGTTA	4.45	3.32	1.41	0.905	1.35	1.03	0.634	1.35	1.47	0.681	0.802	0.44	0.23	1.9	0.856	0.535	0.428	0.845
CGTCAAAGTTCAAGGTAACGTGACAGAAAGCAGC	0.641	2.15	0.0239	0.308	2.16	4.21	2.13	3.56	1.05	5.08	3.72	5.21	5.97	4.54	4.26	2.99	1.08	3.04
